Compounds without any hit were thinned out: in the full panel of roughly 83,000, 20% have a hit.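 Testing used 96-well plates and a 48-hour single-concentration exposure. Example: -40 means 40% of the starting cells died.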 Values without a mark were called inactive. Active and inactive are the calls of the source.
These compounds were tested on SR leukemia (assay: NCI-60 one-dose screen, 48 h (100 = growth as untreated, 0 = no growth, -100 = all killed)). Settings: 10 µM.
Experimental: Growth inhibition of the SR human tumor cell line is measured as a screen for anti-cancer activity. Cells are grown in 96 well plates and exposed to the test compound for 48 hours. Compounds are tested at a single concentration, which is 10^-5 M for most compounds. The reported endpoint is percent growth (GI% or GIPRCNT), where numbers from 0 - 100% represent growth inhibition, and numbers from -100% - 0 represent cell death. For example, a value of 40 represents 60% growth inhibition. A value of 0 means no net growth occurred over the course of the experiment. A value of -40 indicates 40% of cells at the beginning of the experiment died by the end of the experiment. A value of -100 means all cells are dead at the end of the experiment.
NCI-60 Human Tumor Cell Lines Screen was performed using the standard one-dose NCI protocol, which is described in more detail at https://dtp.cancer.gov/discovery_development/nci-60/default.htm.
Compounds with GIPRCNT values below 10 were considered active. Activity score was based on GIPRCNT using the following formula: […]
Score is 0 for GIPRCNT values of 100 or above, 50 for GIPRCNT values of 0, and 100 for GIPRCNT values of -100.

Row | SMILES | growth
1 | COc1cc(Cl)cc(-c2nn(-c3cccc(NC(=O)Nc4cccc(C(F)(F)F)c4)c3)cc2-c2ccncc2)c1 | -13.5% (active)
2 | C/C(=N/NC(=O)c1sc(=S)n(C)c1N)c1cc2cc(Cl)ccc2o1 | 98.7%
3 | CCOC(=O)[C@@H](Cc1ccccc1)NC(=O)c1[nH]c2ccc(Cl)cc2c(=O)c1C | 61.3%
4 | O=C(c1ccccc1)C(Nc1ccccc1)c1ccccc1 (stereo not given) | 96.2%
5 | O=C1c2cc(Cl)ccc2-c2c(O)cc(Cl)cc21 | 39.3%
6 | FC(F)(F)c1ccc(-c2ncc(-c3ccc(C(F)(F)F)cc3)c(NCc3cc(C(F)(F)F)cc(C(F)(F)F)c3)n2)cc1 | 83.7%
7 | CC(C)(C)CC(C)(C)c1ccc(O)c(Cc2ccc(Cl)cc2Cl)c1 | -57.5% (active)
8 | CCCCCCCC/C=C/CCCCCCCCC1=NCCN1CCO | -8.86% (active)
9 | CC1(C)Cc2c(cn(Cc3ccccc3)c2-c2ccccc2)-c2oncc21 | 86.8%
10 | CCSc1nc2c([nH]1)c(=O)n(C)c(=S)n2C | 118%
11 | O=[N+]([O-])c1ccc(-c2nc(Cl)c3c(n2)CCCC3)o1 | 44.7%
12 | CN1/C(=C\C(I)C(I)C2=[N+](C)c3ccccc3C2(C)C)C(C)(C)c2ccccc21 (stereo not given) | 8.27% (active)
13 | Nc1c(CNCc2nnn(Cc3ccccc3)c2N)nnn1Cc1ccccc1 | 90%
14 | CCCCCCCCCCSC(=N)N (tested in a mixture with another compound) | -26.7% (active)
15 | COCCOC(=O)NC(=O)Nc1ccc(C(=O)c2ccc(Cl)cc2)cc1 | 22.2%
16 | O=C(O)CCCCSCCCCC(=O)O | 87.6%
17 | O=C(Nc1cccc(Cl)c1)OCC(COC(=O)Nc1cccc(Cl)c1)(COC(=O)Nc1cccc(Cl)c1)[N+](=O)[O-] | 22.4%
18 | Cc1ccccc1C1=N[C@@H](Cc2ccccc2)C(=O)c2c(nc3ccccn23)N1 | 122%
19 | COc1cc(CSc2nc3ccc(Cl)cc3c(=O)n2Cc2ccccc2)cc(OC)c1OC | 23.1%
20 | C/C(=N\NC(=O)c1sc(=S)n(C)c1N)c1cc2ccccc2o1 | 42.6%

Row | SMILES | growth
21 | Nc1ccc2c(c1)Cc1cc(N)c(Cl)cc1-2 | 88.8%
22 | CCN1CCN(c2ccc(Nc3ncnc4c3nnn4CCc3cc(OC)cc(OC)c3)cc2)CC1 | 89.2%
23 | CCCC(C)c1ccc(OCCCCCCN2CCNCC2)cc1 (stereo not given) | -24.7% (active)
24 | Cn1c([N+](=O)[O-])cnc1/C=C1\Oc2ccc(Br)cc2C1=O | 6.49% (active)
25 | O=C(OCC1OC(n2cc(C(F)(F)F)c(=O)[nH]c2=O)CC1OC(=O)c1ccc([N+](=O)[O-])cc1)c1ccc([N+](=O)[O-])cc1 (stereo not given) | 60.4%
26 | c1ccc(CC(NCCNC(Cc2ccccc2)c2ccccc2)c2ccccc2)cc1 (stereo not given) | -33.7% (active)
27 | Nc1cc2c(cc1Cl)-c1ccc(Cl)cc1C2=O | 109%
28 | O=C(OCc1ncc(-c2ccc(C(F)(F)F)cc2)c(NC2CCCCCC2)n1)c1c(F)c(F)c(F)c(F)c1F | 39.4%
29 | Cc1ccc2c3c(cccc13)-c1ccccc1C2=O | 94.1%
30 | Cc1nc(N)sc1Sc1nc2ccc(Cl)cc2c(=O)n1-c1ccc(Oc2ccccc2)cc1 | -44.8% (active)
31 | O=C(CCCC(=O)N/N=C/c1cc(Cl)ccc1O)N/N=C\c1cc(Cl)ccc1O | 1.74% (active)
32 | CC(C)C[C@H](NC(=O)Cn1ccc(Nc2ccccc2)cc1=O)B(O)O | 4.14% (active)
33 | CC(C)OP(=O)(O)c1ncc(-c2ccc(C(F)(F)F)cc2)c(NC2CCCCCC2)n1 | 86.3%
34 | O=C(NCc1cn(Cc2cccc(Oc3ccccc3)c2)nn1)c1cccnc1Nc1ccccc1 | 16.3%
35 | COc1cccc2c1C(=O)c1c(O)c3c(c(O)c1C2=O)C[C@@](O)(C(=O)COC(=O)c1cccnc1)C[C@@H]3OC1CC(N)C(O)C(C)O1 (stereo not given in full) | 3.07% (active)
36 | Cc1ccc(C(=O)O)c(N)c1C | 98.4%
37 | O=C(/C=C/c1nnc2n(Cc3ccccc3)c(=O)c3c4c(sc3n12)CCCC4)c1ccccc1 | -5.47% (active)
38 | CC(C)C(C)C(N)C(=O)O (stereo not given) | 93.7%
39 | COc1ccc(NC(=O)c2sc3nc4c(cc3c2N)C(O)CCC4)cc1 (stereo not given) | 67.6%
40 | FC(F)(F)c1ccc(-c2cnc(Cl)nc2NCc2cc(C(F)(F)F)cc(C(F)(F)F)c2)cc1 | 26.2%

Reference: PubChem BioAssay (NCI)
